# Measured values published in the supplement of paper PMC6555819.
# Columns and labels:
# Test in all cases: PBM binding z-score (relative to random genomic background probes); higher = stronger binding; sequences stand for … in GC…GCGATTGACAGCGTAGAATGAAGG
# [1] = system: RARb homodimer (NR concentration 270 nM)
# In short: (§1)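 Ligand-free nuclear receptor dimers were applied to custom Agilent 4×180K protein-binding microarrays whose double-stranded probes carried direct-repeat seeds, single-nucleotide variants, half-site ablations and random human genomic background sequences in 34-nt variable regions. Incubation lasted 1 h. Binding z-scores were computed against the random background probes from regression-normalized fluorescence.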
# [2] = system: RARg:RXRa (NR concentration 270 nM, RXRa partner concentration 90 nM)
# In short: as §1
# [3] = system: RARg homodimer (NR concentration 270 nM)
# In short: as §1
# [4] = system: RXRa DBDmut IVT, anti-RXR (DBD mutation: RXRa K156A/R161A, NR concentration 90 nM)
# In short: as §1
# [5] = system: RXRa homodimer (NR concentration 180 nM)
# In short: as §1
# [6] = system: THRa:RXRa (NR concentration 90 nM, RXRa partner concentration 90 nM)
# In short: as §1
# [7] = system: THRa homodimer (NR concentration 90 nM)
# In short: as §1
# [8] = system: VDR homodimer (NR concentration 270 nM)
# In short: as §1
Sequence,PBM binding z-score [1],PBM binding z-score [2],PBM binding z-score [3],PBM binding z-score [4],PBM binding z-score [5],PBM binding z-score [6],PBM binding z-score [7],PBM binding z-score [8]
CCGCCTGGGGCAAAGGTTACCATACTCAGTACGA,2.28,3.48,1.78,-0.0654,3.55,2.05,0.443,0.257
CCTTGCGGGTCACTCCAGGTTATAGCATCGGAGT,2.74,3.99,3.63,1.43,3.78,4.98,0.573,1.2
CCTACTGGGCCACGATAGGTCATTGATTCAGTGA,2.93,2.17,2.17,-0.409,1.92,2,-0.0133,0.0413
TCATATAGGTAAAGGTCAAAGTCGAACGATATGA,4.51,6.35,5.87,1.9,7.64,3.68,0.708,2.32
ATATGTAGGTTAACGGGTCATTCAGTTTGCGCAT,2.84,3.21,2.62,1.46,3.46,2.27,0.71,2.56
GTACCAAGGTGATTAGGTCGTTGATGAGTAGGCG,1.06,0.806,0.66,0.0245,0.805,1.49,1.03,0.631
TCAGACAGGTGAAGGGAACTCAGGTACGCAGTCG,0.93,0.546,0.498,1.36,0.877,0.891,0.717,0.463
ACAGACAGGTGATGAAGGTAACTAAGGCTATCAT,0.434,0.422,0.552,-0.521,0.185,1.28,0.245,-0.317
AGAATGAGGGCACGCTGAGTTGATAGCAGAGTAG,1.3,2.28,2.15,2.2,1.7,2.53,0.735,2.08
AATACAGGCTCATCGTAGGCCAGAGTACGCACAG,0.104,-0.0529,0.066,-0.472,-0.0365,0.0323,-0.199,0.118
CGTCAAAGTTCAACGAAGGTAACGTAAAGCACGC,4.08,5.47,6.39,4.2,4.5,4.52,0.29,3.33
GGAACGAGGGCATTCGAGTTGATAGTATGGCGAT,0.948,1.22,1.61,3.39,0.99,3.38,0.0512,3.37
CCGACTGGGGCAATGTTACCATAACGCACAGCCA,-0.131,0.0448,0.359,-0.0343,-0.0938,-0.53,-0.342,-0.569
CGTCCAAGGTCATAGGAGATCAGTGAAGACAGAT,3.65,5.88,6.14,4.11,6.2,3.82,2.46,3.14
AGTATGAGGTTATTAAGATCAGGGAATTGCGGTC,1.18,1.27,1.09,2.07,1.53,2.27,1.05,1.41
CCTATTAGTTGACCATAAGAGCAACCGAAGCTCG,0.851,0.678,0.927,0.811,0.6,0.468,0.721,1.03
TCTTGTAGATCAAGCAGGGTAAGAAAGCCTGAGT,-0.297,-0.27,-0.38,0.436,-0.147,1.2,-0.451,0.209
TCTAGGTGGTCAAAGGTCACACACTCGAAATGCG,5.07,7.33,6.07,1.85,8.65,4.41,1.74,2.4
ACTATTAGTTGACTTAGGGCAACCGATACGACGC,0.899,0.818,1.01,0.684,0.661,1.53,0.316,0.121
ACAGACAGGTGAGGAAGGTAACTCAGGCTATCAT,0.672,0.425,0.577,-0.639,0.267,0.957,0.208,-0.55
TGTCAAAGTTCAATGGTAACGTAAGTATCCACAC,3.32,4.79,5.39,3.67,3.74,1.39,-0.627,3.52
AATAGCAGGCCAAGGGTCACTCAAGATTAGTCCG,3.86,4.1,3.92,0.264,4.46,2.8,0.187,1.06
ATCGCTAGGTAACCAAGTTCAGTGAATGCCGAAC,0.915,0.229,0.277,0.0688,0.062,0.934,-0.378,1.7
CGAACTAGGTCATCCAGGACAGTGAGTACATTGA,3.03,4.04,5.08,2.58,3.02,3.65,2.14,4.1
ACAGACAGGTGATGAAGGTATCTCAGGCTATCAT,0.276,0.119,0.27,-0.321,0.203,0.741,-0.068,-0.586
GCTAGTTGGTCAGTAAAAGGCCACACACCGGTCG,1.83,0.944,0.676,-0.169,0.227,0.0278,-0.175,-0.584

Sequence,PBM binding z-score [1],PBM binding z-score [2],PBM binding z-score [3],PBM binding z-score [4],PBM binding z-score [5],PBM binding z-score [6],PBM binding z-score [7],PBM binding z-score [8]
ATCGAACGGTCGTGAGGTGAGTATACAGAAAGGC,0.679,0.948,1.19,-0.665,0.53,1.48,0.666,-0.261
AGAATAAGGTTACCAAAGATCAGGGAAACGCTTG,1.1,2.06,2,0.391,2.36,2.69,0.914,0.232
CCTTTCGGGTCACTGACAGGTTATAGCATTTGGA,3.44,5.76,4.91,2.55,5.16,4.17,2.95,1.19
TATACAGGGTCAAAGACCAGAGTACGAATGTCGA,2.94,5.15,4.53,2.82,5.89,3.2,0.651,2.81
CGATCTAGGTCATTGACAGGACAGTGAATAGTAA,2.8,4.48,4.41,2.67,2.41,3.11,1.21,1.49
TAGCCTAGGTCAGATAGGGCCAGTATACGCTATA,1.93,2.8,3.74,-0.288,1.41,4.03,0.0301,-0.0363
TCTTGTAGCTCAACAGGAGGTTAAGAAAGATCGA,-0.0225,0.173,0.0214,-0.206,0.559,0.491,-1.06,-0.327
TCTATTAGTTGATTAGGGTAACCGAAACAGCGGA,0.423,0.525,0.53,1.03,0.666,1.61,0.861,0.517
CGTCAAATTTCAACTAAGGTAACGTAAAGCACGC,0.545,0.344,0.568,0.715,0.436,2.71,1.89,0.604
GCTGCTAGGTCAACTGATGGTAAGCTAAAGCTCG,2.98,4.25,4.92,1.14,2.73,2.9,0.776,-0.0201
GCATATAGGTAATACACGGTGAAAGTCCGATTGT,0.0641,0.309,0.397,0.18,0.407,1.23,-0.424,0.0175
CCTACTGGGCCAAAAAGGTCGTTGATGCCGATAA,1.92,1.18,0.763,0.0571,1.38,1.26,-0.297,1.13
AATACAGGGTCACTAGGCCAGAGTTGGTACGAAT,3.56,5.2,5.06,2.8,5.94,3.51,1.21,2.58
GCATATAGGTAATACCAGGTGAAAGTCCGATTGT,0.327,0.203,0.193,0.247,0.369,3.99,0.748,-0.0397
CCGAGTAGGATATGGGGCATTCAGGCAACGGTGA,0.223,-0.15,0.00405,-0.637,0.133,0.16,0.0622,-0.318
TCTTGTAGATCACCAGGAGGTTAAGAAAGATCGA,0.751,1.15,0.275,0.396,1.14,1.01,-0.466,0.109
ATCTCTAGGTATAGTTCAGTGAAAGATCGATAGA,1.4,0.857,1,0.996,0.686,0.473,0.453,1.12
TCATATAGGTAAAAGGTGAAAGGCGGTGTGGTAA,1.54,1.65,0.736,1.76,2.97,1.56,0.329,0.251
CTCGAGAGGTCGGTTGAGGTGAGTATACGGATAA,1.99,2.11,2.3,1.57,2.06,5,1.39,1.16
CCTCGGAGAACAGAAGGTCAGAGCTGTCCGCTTT,2.93,2.11,1.99,0.355,2.01,1.77,-0.175,0.014
TCTATTAGTTGAAGGGCGACCGACGAGTCCGTTT,0.596,0.105,-0.00665,1.84,0.439,0.0101,0.203,1.32
TCTTGTAGATCAACAGGAGGATAAGAAAGATCGA,-0.517,0.227,0.396,0.36,0.432,0.177,-0.392,-0.362
GGAACCAGGGCATTCGAGTTGATAGCATGGCGAT,1.54,1.05,1.49,1.17,0.534,2.66,0.671,1.97
GCAGACAGGTGAAACGCAGGTAACTGAGGGTGGC,0.0628,0.86,0.142,-0.51,0.568,1.06,-0.377,-0.727
CGTACTGGGCCATCAGGTCATTGATATCAACGTT,2.7,2.08,2.17,0.587,1.44,3.17,3.18,1.98
CCTTCTGGGCCAAGGTCATTGATCAGTCAAAGCA,3.27,3.66,3.02,1.31,3.24,3.49,2.34,2.71
